PubChem BioAssay AID720553 (National Center for Advancing Translational Sciences (NCATS), 2013)
Out of some 340,000 compounds screened, about 3,300 (0.97%) were called active. The sample as a whole holds a higher share of actives than the screen did. Values without a mark were called inactive.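 Rule for the calls: active = maximum activity change below -70%; inconclusive = maximum activity change from -70% to -50%; inactive = maximum activity change above -50%.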

test system: Potassium voltage-gated channel subfamily H member 2, brain isoform KCNH2 3.1 (human); assay: qHTS for Inhibitors of KCHN2 3.1: Mutant qHTS; settings: U2OS KCNH2 3.1, thallium flux FluxOr; active compounds read low
How it was run: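 Thallium flux via FluxOr fluorescence (Red40 quencher, 45 min loading) in U2OS cells virally expressing the KCNH2 3.1 isoform (1.77 x 10^8 /mL virus, overnight at 37 C). Rate constants from 2-min kinetic reads post-stimulation, normalised to positive and negative controls.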
% is set by controls: 0 for no effect and ±100 for the full control effect.

Going from `CCC(C)NC(=O)c1ccc(N2CCC3(CC2)OCCO3)c([N+](=O)[O-])c1` (stereo not given) to `COCCNC(=O)c1ccc(N2CCC3(CC2)OCCO3)c([N+](=O)[O-])c1`, the activity change falls from 15.4% to 1.85%.

Compared with `COC(=O)c1ccc(N2CCOCC2)c(NC(=O)c2ccc(Br)o2)c1`, `O=C(Nc1ccccc1N1CCN(C(=O)c2ccccc2)CC1)c1ccco1` is lower in activity change: -2.48% for the first, -10.9% for the second.

Going from `Nc1cc(C(=O)N2CCN(c3ccccc3Cl)CC2)ccc1N1CC2CC(C1)c1cccc(=O)n1C2` (stereo not given) to `O=C(c1ccc(N2CCCC2=O)cc1)N1CCN(c2ccc(C(F)(F)F)cc2[N+](=O)[O-])CC1`, the activity change rises from 6.28% to 6.83%.

Compared with `Cc1ccc(NC(=O)COC(=O)CN2CCSC2=O)cc1F`, `CCOC(=O)N1CCN(CC(=O)Nc2ccc(F)cc2)CC1` is lower in activity change: -8.22% for the first, -43.8% for the second.

Going from `CC1(C)NC(=O)N(CC(=O)Nc2ccc(-c3ccccc3)cc2)C1=O` to `CC(C)c1c(C(=O)N/N=C/c2ccc(-c3ccccc3)cc2)nnn1-c1nonc1N`, the activity change rises from -11% to -1.92%.

First: O=C1[C@H]2[C@@H](c3ccc(F)cc3)N3C(=O)N(c4ccc(C(F)(F)F)cc4)C(=O)[C@@]3(Cc3ccccc3)[C@H]2C(=O)N1C1CCCCC1
Second: O=C1[C@H]2[C@@H](c3ccc(Cl)cc3)N3C(=O)N(c4cccc(F)c4)C(=O)[C@@]3(Cc3ccccc3)[C@H]2C(=O)N1C1CCCCC1
The activity change of the first is lower: -14.9% for the first, -11.3% for the second.

Compared with `C/C(COc1ccccc1)=N\NC(=O)c1nnn(-c2nonc2N)c1-c1ccc(C)cc1`, `Nc1nonc1-n1nnc(C(=O)N/N=C\c2ccncc2)c1CN1CCCCC1` is lower in activity change: 1.24% for the first, -0.869% for the second.

Compared with `Cc1ccc(C(=O)NC(C)C(c2cccs2)N2CCOCC2)cc1C` (stereo not given), `O=C(NCCN1CCOCC1)c1ccc2c(c1)N(Cc1cccc(Cl)c1)C(=O)c1ccccc1S2(=O)=O` is higher in activity change: 2.91% for the first, 17.1% for the second.

Compared with `C#Cc1cc(N2CCN(C(=O)c3ccoc3)CC2)n2nc(-c3cccc(Cl)c3)cc2n1`, `O=C(c1cc2cc(F)ccc2[nH]1)N1CCN(c2ccc(F)cc2)CC1` is lower in activity change: 2.49% for the first, -39.9% for the second.

Going from `Cc1ccccc1Nc1nc(N)nc(CN2CCN(c3ccccn3)CC2)n1` to `CCOC(=O)N1CCN(Cc2nc3cc(NC(C)=O)ccc3n2C)CC1`, the activity change rises from -0.0863% to 8.13%.

First: CNc1nc(Nc2ccc(C)c(Cl)c2)nc(N)c1[N+](=O)[O-]
Second: Cc1cc(Nc2ccc(C)c(C)c2)n2ncnc2n1
The activity change of the first is lower: 6.15% for the first, 30.4% for the second.

Going from `COc1cccc(NC(=O)N(C)C[C@@H]2Oc3ncc(Br)cc3C(=O)N([C@@H](C)CO)C[C@H]2C)c1` to `C[C@H]1CN([C@@H](C)CO)C(=O)c2cc(-c3cccc(F)c3)cnc2O[C@@H]1CN(C)S(C)(=O)=O`, the activity change rises from -4.03% to 8.27%.

Going from `COc1ccc(S(=O)(=O)N(C)C)cc1NC(=O)COC(=O)c1n[nH]c2ccccc12` to `CC1CCc2[nH]c3ccc(C(=O)N(C)CC(=O)Nc4cccc(F)c4)cc3c2C1` (stereo not given), the activity change rises from 9.12% to 13.3%.

Going from `Cc1ccnc(SC2CC(=O)N(c3ccccc3)C2=O)n1` (stereo not given) to `CC[C@]1(C(=O)OC)[C@H]2C(=O)N(Cc3ccccc3)C(=O)[C@H]2[C@H]2CN=C(SCc3ccccc3)N21`, the activity change rises from 1.28% to 14.7%.

First: O=C(NC1CCN(Cc2ccccc2)CC1)c1cc(Br)c(Br)[nH]1
Second: CCOc1ccc(CC(=O)NC2CCN(Cc3ccccc3)CC2)cc1
The activity change of the first is lower: 0.925% for the first, 19.9% for the second.

First: CCOc1ccc(NS(=O)(=O)c2ccc(C(=O)NCC3CCCO3)cc2)cc1 (stereo not given)
Second: C=CCOc1cccc(C2C(C(=O)c3ccc(C)o3)=C(O)C(=O)N2CCN2CCOCC2)c1 (stereo not given)
The activity change of the first is higher: 3.29% for the first, -2.42% for the second.

First: COCOCCn1cc(CN2CCS(=O)(=O)N(Cc3ccc(-c4cccc(N(C)C)c4)cc3)C(CC(C)C)C2=O)nn1 (stereo not given)
Second: CCc1cc(-c2nnn(CCC3COCCO3)c2CC)ccc1-c1cn(Cc2ccc3ccccc3c2)nn1 (stereo not given)
The activity change of the first is lower: -1.27% for the first, 0.058% for the second.

Compared with `Cc1cccc(N(CC(=O)N2CCCC2)S(C)(=O)=O)c1C`, `C[C@@H]1CN([C@H](C)CO)C(=O)CCCn2nncc2CO[C@@H]1CN(C)C(=O)OCc1ccccc1` is higher in activity change: -8.33% for the first, 1.9% for the second.

First: CSc1ccc(NC(=O)N2CC(C)OC(C)C2)cc1 (stereo not given)
Second: CC1CN(C(=S)Nc2cccc(F)c2)CC(C)O1 (stereo not given)
The activity change of the first is higher: 8.24% for the first, 6.1% for the second.

Going from `C[C@@H]1CN([C@@H](C)CO)C(=O)CCCn2nncc2CO[C@H]1CN(C)C(=O)Nc1ccc(C(F)(F)F)cc1` to `CC[C@]1(C(=O)OC)[C@H]2C(=O)N(Cc3ccccc3)C(=O)[C@H]2[C@H]2CN=C(SCc3ccc(C#N)cc3)N21`, the activity change rises from -12.6% to 4.34%.

In the case of `CCCNC(=O)c1ccc(N2CCC3(CC2)CC(c2ccc(Cl)cc2)=NO3)c([N+](=O)[O-])c1`, the activity change is reported as -83.7% (active).
`CCCNC(=O)c1ccc(N2CCC3(CC2)CC(c2cccc(Br)c2)=NO3)c(NC(=O)c2ccco2)c1` was tested, and the activity change was -83.4% (active).
For `Cc1cccc(N2C(=O)N3[C@H](c4ccc(F)cc4)[C@@H]4C(=O)N(C5CCCCC5)C(=O)[C@@H]4[C@]3(Cc3ccccc3)C2=O)c1`, the activity change was -81.5% (active).
For `Cc1ccc(Nc2nc(N)nc(CN3CCN(Cc4ccccc4)CC3)n2)cc1Cl`, the activity change was -99.4% (active).
`CCOC(=O)N1CCN(Cc2nc(N)nc(Nc3ccc(C)cc3)n2)CC1` was tested, and the activity change was -78.5% (active).
With `O=C(NC1CCN(Cc2ccccc2)CC1)c1ccc(Oc2cc(Cl)cc(Cl)c2)o1` the activity change was -84.5% (active).
With `Cc1cccc(C)c1NC(=O)N1CC(C)OC(C)C1` (stereo not given) the activity change was -192% (active).
`O=C(CCCN1CCc2[nH]c3ccc(F)cc3c2C1)c1ccc(F)cc1` was tested, and the activity change was -92% (active).
`CC[C@]1(C(=O)OC)[C@H]2C(=O)N(Cc3ccccc3)C(=O)[C@H]2[C@H]2CN=C(SCc3ccc(Cl)cc3)N21` was tested, and the activity change was -98.8% (active).
With `CC(C)Oc1ccc(/C=N/NC(=O)c2nnn(-c3nonc3N)c2CN(C)C2CCCCC2)cc1` the activity change was -81.3% (active).
